Screening data from PubChem.
Most compounds without a hit are left out; they make up all but 6.7% or so of the library.
Tcruzi prolif: T. cruzi intracellular proliferation inhibitors, primary screen, cell-based, beta-gal Tulahuen parasites, NIH3T3 host, luminescence; T. cruzi beta-gal in NIH3T3, GalScreen luminescence, 90 h; inhibition, % at 8.34 µM; 77,000 tested, 5.9% active;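 active = mean inhibition above about 93%, with at least 55% of replicates each passing it, limit read from the data, passing the limit was not always enough; inconclusive = only one of those two conditions holds; inactive = neither condition holds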
Pf Dd2 inh: P. falciparum Dd2 growth inhibitors, primary screen, SYBR Green fluorescence, single dose replicates; 72 h; hits give low values; activity change, % at 10 µM; 94,000 tested, 2.3% active; AID 1159554, 2015; in the data active = activity change below about -80%; inconclusive = no clear call, values can overlap the other calls
C diff growth: C. difficile growth inhibitors, primary screen, HTS; growth activity, negative = inhibition, % at 16 µg/mL (by protocol); 86,000 tested, 0.25% active; Clostridium difficile clinical isolate growth, OD600, 24 h; hits give low values;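 active = mean growth activity at or below -80% and every replicate also at or below -80%; inconclusive = mean at or below -80% but some replicate above -80%; inactive = mean growth activity above -80%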
A number is an active result; . = inactive; ? = inconclusive; / = no result shown; ! = not active in a repeat.

SMILES	Tcruzi prolif	Pf Dd2 inh	C diff growth
COc1ccc2c3c([nH]c2c1)[C@H](CO)N(Cc1ccc(F)cc1)CC31CCN(C(C)=O)CC1	/	-89	.
COC(=O)[C@H]1[C@H](CO)[C@H]2Cn3c(ccc(-c4ccncc4)c3=O)[C@H]2N1Cc1cccc(F)c1	.	.	.
C[C@H](CO)N1C[C@H](C)[C@H](CN(C)S(=O)(=O)c2ccc(Cl)cc2)OCc2ccccc2-c2ccccc2C1=O	.	-85	.
C[C@@H]1CN([C@H](C)CO)C(=O)c2cc(NC(=O)Nc3cccc4ccccc34)ccc2O[C@@H](C)CCCCO[C@@H]1CN(C)S(=O)(=O)c1ccc(Cl)cc1	.	-85	.
O=C(C1CCCC1)N1C[C@@H]2N[C@H](C1)C2c1ccc(-c2cncnc2)cc1 (stereo partly specified)	/	.	.
CCCNC(=O)N1CC2(CCN(S(=O)(=O)c3ccccc3)CC2)c2c(n(C)c3cc(OC)ccc23)[C@H]1CO	/	.	.
C[C@@H]1CN([C@@H](C)CO)C(=O)c2cccc(NS(=O)(=O)c3cccs3)c2O[C@H]1CN(C)S(=O)(=O)c1ccccc1	.	.	/
C[C@@H]1CN([C@H](C)CO)C(=O)c2cc(NC(=O)Nc3cccc4ccccc34)ccc2O[C@@H](C)CCCCO[C@@H]1CN(C)S(=O)(=O)c1ccccc1	/	-93	.
C[C@H](CO)N1C[C@H](C)[C@H](CN(C)C(=O)Nc2ccccc2)Oc2ccc(NC(=O)Cc3ccccc3)cc2C1=O	.	.	.
COc1ccc(-c2cnc3c(c2)C(=O)N([C@H](C)CO)C[C@@H](C)[C@H](CN(C)C)O3)cc1	.	.	.
O=S(=O)(c1ccccc1)N1CCCCN2[C@H](CO)[C@H](c3ccc(C#Cc4ccccc4)cc3)[C@@H]2C1	.	.	.
O=C(C[C@H]1CC[C@@H](NC(=O)C2CCOCC2)[C@H](CO)O1)NCc1ccccc1Cl	.	.	/
C[C@H](O)C#Cc1cnc2c(c1)C(=O)N([C@@H](C)CO)C[C@H](C)[C@@H](CN(C)Cc1ccccn1)O2	.	.	.
CC(C)CC#Cc1ccc2c(c1)O[C@@H](CN(C)Cc1cncnc1)[C@@H](C)CN([C@@H](C)CO)S2(=O)=O	.	.	.
C/C=C/c1ccc2c(c1)O[C@@H](CN(C)Cc1cncnc1)[C@@H](C)CN([C@H](C)CO)S2(=O)=O	/	.	.
Cn1cnc(CCNC(=O)C[C@H]2CC[C@H]3[C@@H](COC[C@H](O)CN3C(=O)Nc3ccccc3)O2)c1	.	.	.
O=C(C[C@H]1CC[C@@H]2[C@H](COC[C@@H](O)CN2CC2CCCC2)O1)NCC1CC1	/	.	.
CS(=O)(=O)Nc1ccc2c(c1)[C@H]1C[C@@H](CC(=O)N3CCCCC3)O[C@H](CO)[C@H]1O2	.	.	.
CN(C)C(=O)c1ccc(-c2ccc([C@H]3[C@H]4CN(C(=O)C5CCCC5)CCCCN4[C@H]3CO)cc2)cc1	.	.	.
CCCC(=O)Nc1ccc2c(c1)C(=O)N(C)C[C@@H](OC)[C@H](C)CN(C(=O)Cc1ccccn1)[C@H](C)CO2	.	.	.
C[C@H](CO)N1C[C@H](C)[C@@H](CN(C)C(=O)Nc2cccc3ccccc23)Oc2ccc(NC(=O)Nc3ccc(C(F)(F)F)cc3)cc2C1=O	.	-96	.
C[C@H](CO)N1C[C@H](C)[C@H](CN(C)C(=O)CN(C)C)Oc2cc(C#CC(C)(C)O)ccc2S1(=O)=O	.	.	.
C[C@@H]1CN([C@H](C)CO)C(=O)c2cccc(NC(=O)CCCCCC(=O)Nc3ccccc3N)c2O[C@H]1CN(C)Cc1ccc(Cl)c(Cl)c1	/	-86	.
Cc1noc(C)c1NC(=O)N(C)C[C@@H]1Oc2ccc(NC(=O)Cn3cnnn3)cc2C(=O)N([C@H](C)CO)C[C@@H]1C	.	.	/
C[C@@H]1CN([C@H](C)CO)C(=O)c2cc(NS(=O)(=O)c3ccc(F)cc3)ccc2O[C@H]1CN(C)S(=O)(=O)c1ccccc1	.	.	.
SMILES	Tcruzi prolif	Pf Dd2 inh	C diff growth
C[C@H](CO)N1C[C@H](C)[C@H](CN(C)C(=O)C2CCCCC2)OCCCC[C@H](C)Oc2ccc(NC(=O)Nc3ccc(C(F)(F)F)cc3)cc2C1=O	.	.	.
COc1ccc(NC(=O)Nc2ccc3c(c2)CC(=O)N([C@@H](C)CO)C[C@H](C)[C@H](CN(C)C)O3)cc1	/	.	.
COc1ccccc1CN1C[C@@H](C)[C@H](OC)CN(C)C(=O)c2cc(NC(=O)Nc3ccccc3OC)ccc2OC[C@H]1C	.	-89	/
C[C@@H]1CN([C@H](C)CO)C(=O)c2cc(NC(=O)Nc3ccc(C(F)(F)F)cc3)ccc2O[C@@H](C)CCCCO[C@H]1CN(C)Cc1ccccc1	.	-87	.
N#Cc1cccc(-c2ccc(C3[C@@H]4CN(C(=O)C5CC5)C[C@H]3N4)cc2)c1 (stereo partly specified)	/	-90!	.
COc1ccc(CN2C[C@H](C)[C@H](OC)CN(C)C(=O)c3cc(NC(=O)c4nc5ccccc5s4)ccc3OC[C@@H]2C)cc1	/	-83	/
OC[C@@H]1[C@@H](c2ccccc2)C2(CN(CC3CC3)C2)N1Cc1ccc(F)cc1	/	-88	.
CNC[C@@H]1OCCCC[C@H](C)Oc2ccc(NC(=O)Nc3c(C)noc3C)cc2C(=O)N([C@H](C)CO)C[C@@H]1C	.	.	.
C[C@H]1CN([C@@H](C)CO)C(=O)c2cccc(NC(=O)Nc3ccc(F)cc3)c2O[C@H]1CN(C)Cc1ccc(C(F)(F)F)cc1	.	.	.
O=C(c1ccc(F)cc1)N1CCCCN2[C@H](CO)[C@@H](c3ccc(C#CC4(O)CCCC4)cc3)[C@@H]2C1	.	.	.
C[C@@H]1CCCCO[C@@H](CN(C)S(=O)(=O)c2ccc(F)cc2)[C@H](C)CN([C@H](C)CO)C(=O)c2cc(NC(=O)Nc3cccc4ccccc34)ccc2O1	.	-82	.
CO[C@H](CN(C)S(=O)(=O)c1ccc(Cl)cc1)[C@@H](C)CN([C@H](C)CO)S(=O)(=O)c1cccc(Cl)c1	.	.	/
CCCC#Cc1ccc([C@@H]2[C@H]3CN(C(=O)Cc4cccnc4)CC(=O)N3[C@H]2CO)cc1	/	.	.
